HADH2 inh: qHTS Assay for Inhibitors of HADH2 (Hydroxyacyl-Coenzyme A Dehydrogenase, Type II); 3-hydroxyacyl-CoA dehydrogenase type-2 (Homo sapiens), Q99714; recombinant HADH2, NADH fluorescence, beta-hydroxybutyryl-CoA; Potency, µM (top dose mostly 57.1 µM), hits mostly inhibitors; 73,000 tested, 3.4% active; further: nearly all actives have a fitted effect of over 60% in size
Target sequence (Q99714 whole entry, looked up, one chain of several): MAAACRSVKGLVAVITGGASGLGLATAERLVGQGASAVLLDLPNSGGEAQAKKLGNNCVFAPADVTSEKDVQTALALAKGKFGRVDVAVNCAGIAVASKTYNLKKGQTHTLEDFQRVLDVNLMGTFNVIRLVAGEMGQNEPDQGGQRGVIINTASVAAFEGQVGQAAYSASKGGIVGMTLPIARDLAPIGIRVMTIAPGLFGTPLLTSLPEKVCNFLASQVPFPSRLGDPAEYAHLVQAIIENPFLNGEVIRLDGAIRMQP
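20 nM HADH2 + cpd, 15 min RT; add 1 mM NAD+/90 uM beta-hydroxybutyryl-CoA; kinetic fluorescence 360/450 nm, 4 min. Tris-HCl pH 9.0, 0.01% Tween-20.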
AID923: qHTS Assay for Allosteric/Competitive Inhibitors of Caspase-1: Spectroscopic Profiling in AFC Spectral Region; AID 923, 2007; 75,000 tested, 1.1% active; Potency, µM (titrated, usually from 57.5 µM), most hits filed as activators; compound fluorescence, AFC spectral region (405/520 nm)
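Compound autofluorescence profiled at 405 nm ex/520 nm em during kinetic caspase 1 run (50 nM enzyme, 5 uM Ac-WEHD-AFC, HEPES pH 7.5, 10 mM DTT). Titration up to 57 uM; baseline from regression intercept, normalized to AFC standard curve.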
CRE Fsk mod: Cell signaling CRE-BLA (Fsk stim) | CHO CRE-bla reporter (cAMP response element driving beta-lactamase), forskolin EC10, beta-lactamase ratio | Potency, µM (highest dose often 38.2 µM), hits mostly activators | 71,000 tested, 2.5% active | AID 662, 2007; active means well fitted activation curve with a large enough effect in the signal ratio, with a control signal flat, not every such curve was filed as active; inconclusive means small, poorly fitted or top-dose-only effect, or effect the other way, or a change in a side signal; the % refers to the signal ratio
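Modulation of forskolin signalling: compounds in titration series added with EC10 NKH 477 to CHO cells carrying a CRE-driven beta-lactamase reporter, 3 h, 37C. CCF4 FRET ratio (460/530 nm, ex 405 nm) gives %activity and AC50.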
4MU fluor: qHTS Assay for Spectroscopic Profiling in 4-MU Spectral Region; compound autofluorescence, 340/450 nm, 4-MU equivalents; stronger effect = higher value; max dye-equivalent concentration, M; 59,000 tested, 11% active; in the data active means max dye-equivalent concentration above about 10 nM; inconclusive means mostly about 1.1 nM to 9.6 nM
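Compounds in 100 mM Tris, pH 8.0, sat 15 min at room temperature before fluorescence was read at 340 nm excitation/450 nm emission; a per-plate six-point 4-MU standard curve converted signals to dye-equivalent concentration at each compound concentration.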
HSD17B inh: qHTS Assay for Inhibitors of HSD17B4, hydroxysteroid (17-beta) dehydrogenase 4. 75,000 tested, 7.6% active. Potency, µM (doses to about 57.1 µM), hits mostly inhibitors. 3-hydroxyacyl-CoA dehydrogenase type-2 (Homo sapiens), Q99714. recombinant HSD17B10, NADH fluorescence kinetic;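 further: the protocol describes HADH2 (HSD17B10) and not the HSD17B4 of the title; nearly all actives have a fitted effect of over 70% in size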
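Enzyme plus compound, 15 min room temperature; substrate mix added (NAD+ 1 mM, beta-hydroxybutyryl-CoA 90 uM final); plates read kinetically for NADH fluorescence. HADH2 was His-tagged, E. coli-derived, 20 nM.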
A350 autofl: qHTS Assay for Spectroscopic Profiling in A350 Spectral Region. Compound autofluorescence, 340/450 nm, Alexa 350 dye-equivalents; stronger effect = higher value. max dye-equivalent concentration, M. 59,000 tested, 11% active; in the data active means max dye-equivalent concentration above about 10 nM; inconclusive means mostly about 1.1 nM to 9.6 nM
Large screens that a line does not name were inactive. Rows were chosen to be rich in hits. Some 14% of all compounds tested hit in one or more screens of this group. Unless noted, the call rests on the fitted dose curve; in most records, active means well fitted curve in the direction sought with a large enough effect; inconclusive means small, poorly fitted or top-dose-only effect, or another doubt; inactive means no such curve, though single readings can be large; an effect the other way counts as inactive or inconclusive.

COc1ccc(C[C@H](O)CN2CCOCC2)cc1	none
COc1ccc2c(c1)c(=O)oc1cc(OCC(=O)N3CCC(C)CC3)ccc12	CRE Fsk mod inconclusive, 4MU fluor 3.74e-07M, HSD17B inh 10µM, A350 autofl 3.58e-07M
COc1cc(O)cc(/C=C/c2ccccc2)c1	HSD17B inh 20µM (no result: HADH2 inh, CRE Fsk mod, 4MU fluor, A350 autofl)
O=C(c1ccccc1)N1CCCC(C(=O)N2CCCCCC2)C1 (stereo not given)	none
C=CCN1C(=O)CN=C1Nc1cc(C)ccc1C	CRE Fsk mod inconclusive
COC(=O)C(CC(C)C)NC(=O)CSc1nc(-c2ccccc2)c(C#N)c(=O)[nH]1 (stereo not given)	none
O=C(N/N=C\c1ccc2c(c1)CCC2)c1ccccc1O	A350 autofl inconclusive
CCCC[C@H]1C[C@@H]1[C@@H]1N(C(C)=O)[C@H](c2cccc(OC)c2)CC12CC2	CRE Fsk mod inconclusive (no result: 4MU fluor, A350 autofl)
CCOC(=O)C1CCCN(c2ncnc3c2cnn3-c2cccc(C)c2)C1 (stereo not given)	CRE Fsk mod inconclusive
CC(=O)OC1CC[C@]2(C)C(CC[C@@]3(C)C2C(=O)C=C2C4C(C)C(C)CC[C@@]4(C(=O)O)CCC23C)C1(C)C (stereo not given in full)	none (no result: HADH2 inh, CRE Fsk mod, 4MU fluor, A350 autofl)
COc1ccc2nc(C)cc(C(=O)O)c2c1	HADH2 inh 25.1µM, 4MU fluor 7.42e-08M, HSD17B inh 31.6µM, A350 autofl 7.09e-08M
O=C(/C=C/c1ccc(O)cc1)c1ccc(O)cc1O	none (no result: CRE Fsk mod, 4MU fluor, A350 autofl)
CCc1ccc(Cn2nnc(C(=O)Nc3ccc(OC)cc3OC)c2N)cc1	HADH2 inh 25.1µM, HSD17B inh 31.6µM (no result: 4MU fluor, A350 autofl)
Nc1c(C(=O)NCc2cccnc2)sc(=S)n1-c1ccccc1	HADH2 inh 15.8µM, HSD17B inh inconclusive (no result: 4MU fluor, A350 autofl)
Cc1cc(Cc2cc(Cc3cc(C)cc(C(C)(C)C)c3O)c(C)cc2C)c(O)c(C(C)(C)C)c1	HADH2 inh inconclusive
c1ccc2c(c1)[nH]c1c(N3CCCC3)ncnc12	HADH2 inh inconclusive, CRE Fsk mod inconclusive, 4MU fluor inconclusive, A350 autofl inconclusive
S=c1[nH]nc(-c2ccc(Br)cc2)n1Cc1ccco1	HADH2 inh inconclusive
COCC(=O)N(Cc1cc2cc(OC)ccc2[nH]c1=O)c1ccccc1	CRE Fsk mod inconclusive, 4MU fluor 3.34e-07M, HSD17B inh 31.6µM, A350 autofl 4.55e-07M
Oc1ccc(/C=C/c2cc(O)cc(O)c2)cc1	HADH2 inh 31.6µM, 4MU fluor inconclusive, HSD17B inh 31.6µM, A350 autofl inconclusive
CN(C)S(=O)(=O)c1ccc(C(=O)Nc2nnc(Cc3ccccc3)s2)cc1	4MU fluor inconclusive, A350 autofl inconclusive
COc1ccc(-c2ccc(OC)cc2C(=O)O)cc1	CRE Fsk mod inconclusive
Oc1cc(O)cc(/C=C\c2ccc(O)c(O)c2)c1	HADH2 inh 2µM, 4MU fluor 1.72e-08M, HSD17B inh 31.6µM, A350 autofl 1.64e-08M
O=C(O)[C@H](CCc1ccccc1)N1C(=O)c2ccccc2C1=O	none
O=C(CSc1ccc2nnc(-c3ccccn3)n2n1)NCC1CCCO1 (stereo not given)	CRE Fsk mod inconclusive, HSD17B inh 31.6µM (no result: 4MU fluor, A350 autofl)
CC1(C)c2ccccc2N2CC(=O)N(CC(N)=O)C21C (stereo not given)	CRE Fsk mod inconclusive, 4MU fluor 1.43e-06M, A350 autofl 2.03e-06M
CN=C(NC#N)NCCSCc1csc(N=C(N)N)n1	none (no result: 4MU fluor, A350 autofl)
COc1ccc(OC)c(NC(=O)c2nnn(CCc3ccccc3)c2N)c1	HADH2 inh 25.1µM, HSD17B inh inconclusive (no result: 4MU fluor, A350 autofl)
CC(C)C[C@@H](CC(=O)N[C@@H](CCC(=O)O)CC(=O)O)NC(=O)[C@@H]1CNCC[C@H]1NC(=O)C[C@@H](NC(=O)C[C@H](Cc1c[nH]c2ccccc12)NC(=O)[C@@H]1CNCC[C@H]1N)C(C)C	none (no result: AID923, 4MU fluor, HSD17B inh, A350 autofl)
